Structures are written as SMILES. Among all 360,000 compounds or so, about 25,000 (6.9%) were called active. A call without a number means that no potency is given here. Not shown: some 9% with an inconclusive outcome. The sample holds actives, similar compounds and a random draw of the others, so the mix is not that of the screen. The call rests on the fitted dose curve; in most records, active means well fitted inhibition curve with a large enough effect; inconclusive means small, poorly fitted or top-dose-only effect; inactive means flat fitted curve, though single readings scatter.
Potency means the concentration at half of the fitted maximal effect.

This test deals with Luciferin 4-monooxygenase (Photinus pyralis) (UniProt P08659). As to the kind of experiment: qHTS profiling assay for firefly luciferase inhibitor/activator using purifed enzyme and Km concentrations of substrates (counterscreen for miR-21 project). Further: nearly all actives have a fitted effect of over 55% in size. Conditions: purified FLuc, luminescence inhibition; series mostly up to 57.5 µM. The method, boiled down: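 Biochemical qHTS of compounds, final roughly 60 µM downward over six points, against 10 nM purified firefly luciferase using Km concentrations of substrates (10 uM D-luciferin, 10 uM ATP) in Tris acetate pH 7.5 buffer; luminescence output.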
Chain of Luciferin 4-monooxygenase (Photinus pyralis) (P08659 whole entry, looked up): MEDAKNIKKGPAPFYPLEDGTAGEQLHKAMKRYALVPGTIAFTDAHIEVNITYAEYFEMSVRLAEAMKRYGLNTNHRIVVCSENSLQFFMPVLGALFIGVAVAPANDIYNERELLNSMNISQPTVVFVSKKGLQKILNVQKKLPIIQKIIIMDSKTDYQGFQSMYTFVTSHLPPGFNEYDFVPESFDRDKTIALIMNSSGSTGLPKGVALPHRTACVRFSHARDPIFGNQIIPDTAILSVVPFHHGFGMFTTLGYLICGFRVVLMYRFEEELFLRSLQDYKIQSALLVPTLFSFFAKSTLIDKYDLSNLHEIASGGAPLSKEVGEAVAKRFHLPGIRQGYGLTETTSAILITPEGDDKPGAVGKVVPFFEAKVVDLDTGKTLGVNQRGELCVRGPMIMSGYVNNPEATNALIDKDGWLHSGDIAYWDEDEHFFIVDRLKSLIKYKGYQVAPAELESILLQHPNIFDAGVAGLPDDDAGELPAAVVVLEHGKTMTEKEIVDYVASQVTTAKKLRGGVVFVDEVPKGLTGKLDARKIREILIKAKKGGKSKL
With `CCc1ccc(CNCc2c(C(=O)O)n(Cc3ccc(F)cc3Cl)c3cc(OC)ccc23)cc1`, the Potency entry was “inactive”.

Take `COc1cc(C)c(Cl)cc1S(=O)(=O)n1ccnc1`: the Potency result was “inactive”. Then `COc1ccc(S(=O)(=O)N2CCN(C(=O)NC3CCCCC3)CC2)cc1`, with “inactive”; and `Cc1cc2nc3c(=O)n(Cc4ccccc4)c(=O)[nH]c3nc2cc1N`, with “inactive”; and `C/C(=N\NC(=O)c1ccccc1F)c1ccccn1`, with 2.39 µM (active). In the case of `O=C1CSC(=S)N1c1ccc(O)cc1` it was “inactive”; in that of `Cc1nn(Cc2ccccc2)c(Cl)c1C(=O)OC1CCOC1=O` (configuration not stated), “inactive”.

With `Cc1cnc(NC(=O)CSc2nnc(-c3ccccc3)n2Cc2ccccc2)s1`, the Potency entry is “inactive”. Regarding `CC(=O)c1cccc(NC(=S)N2CCCC2)c1`, the Potency entry was “inactive”.

Regarding `O=C(NCC1CCCO1)c1ccccc1-c1nc(-c2ccccc2Cl)no1` (configuration not stated), the Potency was 12 µM (active). Turning to `CCCn1c(=O)c(C(=O)Nc2cc(C)ccn2)c(O)c2ccccc21`, the Potency result was “inactive”. As to `CCc1ccccc1NC(=O)c1cnn(-c2ccc(F)cc2)c1C1CCNCC1`, the Potency result is “inactive”. In the case of `COc1cc(/C=C2/C(=O)NN(c3cccc(Cl)c3)C2=O)cc(Br)c1O` it was 30.1 µM (active); in that of `Cc1ccccc1C(=O)NC(=S)Nc1ccc(N2CCN(C(=O)c3ccccc3)CC2)cc1`, “inactive”; in that of `Cn1nc(-c2ccccc2)c2cc([N+](=O)[O-])ccc21`, “inactive”. As for `Cc1nonc1C1CCCN1C(=O)c1cc(COc2cccc(C(F)(F)F)c2)on1` (configuration not stated), the Potency result is “inactive”.

Consider `O=C(COC(=O)CNC(=O)c1ccccc1F)NCC(F)(F)F`, for which the Potency entry was “inactive”.

Take `CN1CCN(Cc2c(C(=O)N3CCc4ccccc4C3)nc3ccc(Cl)cn23)CC1`: the Potency result was “inactive”. Then `COc1ccc(S(=O)(=O)c2c(Nc3cccc(Cl)c3)sc(C(=O)c3ccccc3)c2N)cc1`, with “inactive”; and `O=C(CSc1cccc[n+]1[O-])c1ccc(Cl)cc1`, with “inactive”; and `CSCCC(NC(=O)c1ccco1)C(=O)NCCc1ccc(F)cc1` (configuration not stated), with “inactive”. In the case of `COc1cccc(N2CCN(CC(=O)Nc3ccnn3C3CCCC3)CC2)c1`, the Potency result was “inactive”. In the case of `COc1ccccc1-c1nnc(C2CCN(C(=O)c3ccc(Cl)cc3)CC2)o1`, the Potency result is “inactive”.

`COc1cc(NS(=O)(=O)c2cccs2)cc(OC)c1`: the Potency result is “inactive”. `CCOC(=O)C1CCCN(C(=O)c2ccc(-n3ccc4ccccc43)s2)C1` (configuration not stated): the Potency result was “inactive”.

For `COc1ccc(S(=O)(=O)N(C)CC(=O)Nc2ccc3c(c2)OCCO3)cc1OC`, the Potency entry was “inactive”. For the compound `CCOc1ccc(/C(O)=C2\C(=O)C(=O)N(c3ccc(OC)cc3)C2c2ccccc2[N+](=O)[O-])cc1` (configuration not stated), the Potency was 8.49 µM (active). Then `Cc1cc(C)cc(NC(=O)CSc2ccccc2)c1`, with “inactive”; and `O=C(/C=C/c1ccc(Cl)cc1)NCCCn1ccnc1`, with “inactive”; and `CC(C)CCN1CCC(C)(NC(=O)c2ccccc2)C1=O` (configuration not stated), with “inactive”. In the case of `CCCCn1c(=N)c(S(=O)(=O)c2ccccc2)cc2c(=O)n3cccc(C)c3nc21` it was “inactive”. Turning to `COc1ccc(Cn2c(C(=O)O)c(CNCc3cccc(OC)c3)c3ccc(C)cc32)cc1`, the Potency result is “inactive”. As to `CCOC(=O)c1ccc(NC(=O)Cn2cc(S(=O)(=O)Cc3ccccc3F)c3ccccc32)cc1`, the Potency result was “inactive”. On to `Cc1cccc(OCCSc2nc3ccccc3n2CC(=O)N2CCCCC2)c1C`, for which the Potency entry is “inactive”. Turning to `O=C(Oc1ccc(F)cc1)N1CCOCC1`, the Potency entry is “inactive”.

As to `CC(C)c1ccc(NC(=S)NC2CC3C=CC2C3)cc1` (configuration not stated), the Potency was 10.7 µM (active). For `COc1ccc(-c2cc(-c3ccccc3)nc3c2COc2ccc(Cl)cc2-3)cc1`, the Potency result was “inactive”. With `O=C(Cc1ccc(Cl)cc1)NCC(c1cccs1)S(=O)(=O)c1ccc(Cl)cc1` (configuration not stated), the Potency entry is “inactive”. In the case of `COc1ccc(NC(=O)c2ccco2)cc1NC(=O)c1ccc(C#N)cc1F` it was “inactive”. Then `Cc1ccc(C(=O)NCC(=O)OCC(=O)Nc2cccc(S(=O)(=O)N3CCCC3)c2)cc1C`, with 9.53 µM (active); and `COc1ccc(/C=C/c2nc(C#N)c(NCc3ccc(F)cc3)o2)cc1OC`, with “inactive”.

As to `Cc1sc2ncn(CC(=O)NCCCC(=O)N(C)Cc3ccccc3)c(=O)c2c1C`, the Potency result is “inactive”.

With `COc1ccccc1C(=O)NC(=O)COC(=O)c1ccco1`, the Potency result is “inactive”. As for `COc1ccccc1OCCCC(=O)Nc1ccc2c(c1)OCCO2`, the Potency result was “inactive”.

As to `CCN(CC)c1nn2c(=O)c(C(=O)NCCc3ccccc3)cnc2s1`, the Potency entry is “inactive”.

Take `CCCCCN1CC(O)=C(c2nc(-c3ccc(Cl)cc3)cs2)C1=N`: the Potency result was “inactive”. Take `COCC(=O)N=Nc1c(O)[nH]c2ccccc12`: the Potency result was “inactive”. Turning to `COc1ccc(C(C)(C)C)cc1NC(=O)CCN1C(=O)C2CCCCC2C1=O` (configuration not stated), the Potency result was “inactive”. Take `CCN(CC)S(=O)(=O)c1ccc(N2CCOCC2)c(NC(=O)c2ccc(=O)n(C)n2)c1`: the Potency entry was “inactive”.

Take `Oc1ccccc1-c1nc2ccc(Cl)cn2c1Nc1ccc2c(c1)OCCO2`: the Potency result was “inactive”.

For `Cc1ccc(NC(=O)c2csc3c2CCCC3)cc1`, the Potency was 4.26 µM (active). In the case of `NS(=O)(=O)c1cc(C(=O)OCC(=O)NNC(=O)c2ccccc2)ccc1Cl` it was “inactive”; in that of `COc1cc(OC)c(C(=O)Nc2ccccc2-c2ccccc2)cc1OC`, “inactive”. Regarding `Cc1cc(C)c2sc(NC(=O)c3ccc(S(=O)(=O)N4CCCC4)cc3)nc2c1`, the Potency entry was “inactive”. In the case of `COc1ccccc1CC(=O)Nc1ccc(F)cc1F`, the Potency result is “inactive”. With `CN(C(=O)CSc1nnc(-c2ccc(C(C)(C)C)cc2)n1C)C1CCS(=O)(=O)C1` (configuration not stated), the Potency was 15.1 µM (active). With `CCC(C)N(C)C1CCN(C(=S)Nc2ccc(OC)cc2)CC1` (configuration not stated), the Potency result was “inactive”. For `COc1ccc(-c2cc3ccc(OCc4nn[nH]n4)cc3oc2=O)cc1`, the Potency is 1.69 µM (active). Turning to `O=C(NCc1ccccc1)C1CCN(S(=O)(=O)c2ccc3[nH]c(=O)ccc3c2)CC1`, the Potency result was “inactive”.

Consider `CCN(CC)CCN1C(=O)C(=O)/C(=C(/O)c2ccc(OC)c(OC)c2)C1c1ccccn1` (configuration not stated), for which the Potency entry is “inactive”. On to `Cc1ccc(S(=O)(=O)N2CCCCC2)cc1NC(=O)[C@@H]1CCCN1C(=O)c1cccs1`, for which the Potency entry was “inactive”. For `NC(=O)Cc1ccc2sc(-c3ccccc3)nc2c1`, the Potency was 5.36 µM (active). As to `COc1ccc(CC(=O)Nc2ccc3c(c2)CCC3)cc1S(=O)(=O)N1CCOCC1`, the Potency result is “inactive”. In the case of `O=C(NNC(=S)Nc1ccc(Br)cc1Cl)c1ccco1`, the Potency was 16.9 µM (active). `O=C1C(C=NCC2CCCO2)=C(O)c2ccccc21` (configuration not stated): the Potency is 19 µM (active). On to `O=C(CSc1nccn1Cc1ccc(F)cc1)NCc1ccccc1`, for which the Potency result was “inactive”. In the case of `Cc1ccc(Nc2c(-c3ccc(C)s3)nc3ccccn23)cc1` it was 13.5 µM (active).
